# TRPML1 agonist – activates the human TRPML1 channel; actives 0.12% (n = 410,000); activation, % (concentration not given with the values); TRPML1-expressing cells, Ca2+ dye fluorescence, FDSS; in the data active = activation above about 50%; inconclusive = mostly about 30% to 49%
#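 Agonist activity was taken from a 110 s kinetic Ca2+ dye read on the FDSS after pinning compounds onto TRPML1-DL cells. The cells were seeded at 1,500/well with Tet inducer, incubated about 16 h, then dye-loaded at room temperature.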
# TRPV1 agonist – agonists of human vanilloid receptor 1 (TRPV1) | Q8NER1 | activation, % at 8.33 µM | actives 0.19% (n = 320,000) | TRPV1-expressing cells, Fluo-8 calcium influx, agonist mode; in the data active = activation above about 80%; inconclusive = between about 30% and that limit
#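 Cells expressing TRPV1 were dye-loaded with Fluo-8 and read kinetically: 10 s baseline, 3 min after compound (agonist portion), then 2 min after EC20 capsaicin (allosteric enhancer portion). Calcium-bound dye fluorescence at 480/520 nm.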
# A-T KAP1 phos – potential ataxia-telangiectasia treatment | F2112 A-T fibroblasts, KAP-1 phosphorylation AlphaLISA; neocarzinostatin DNA damage 30 min before lysis | Potency, µM (highest dose often 57.5 µM), actives largely listed as activators | actives 0.19% (n = 320,000) | AID 485349; also: nearly all actives have a fitted effect of over 45% in size
#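 ATM-like activity read as KAP-1 phosphorylation via AlphaLISA donor/acceptor antibody pairs after lysis and 6 hr at 25C. Cells were ATM-null patient fibroblasts (F2112, hTERT), dosed 60 min, then exposed to the DSB inducer NCS for 30 min.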
# TRPV1 potentiator – potentiators of human vanilloid receptor 1 (TRPV1). Q8NER1. TRPV1-expressing cells, Fluo-8 calcium influx, capsaicin EC20 potentiation. potentiation, % at 8.33 µM. actives 0.02% (n = 320,000); in the data active = potentiation above about 80%; inconclusive = between about 30% and that limit
#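 TRPV1-expressing cells were cultured overnight at 35.5C and loaded with Fluo-8 calcium dye for 40 to 90 min at room temperature. After a 10 s baseline, compound was added and calcium influx was read kinetically for 3 min (ex 480/em 520 nm).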
# TRPML1 blocker – human mucolipin-1 channel inhibition; TRPML1-inducible cells, Ca2+ dye fluorescence, FDSS; active compounds read low; inhibition of EC80 agonist-evoked calcium signal; activity change, negative = inhibition, % (no concentration beside the values); actives 0.02% (n = 390,000); in the data active = activity change below about -50%; inconclusive = between about -30% and that limit;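 also: stimulus is agonist 54-4 at its EC80 concentration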
#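 TRPML1-DL cells, Tet-induced overnight (~16 h, 37 °C) at 1,500 cells/well, were loaded with Ca8 no-wash dye plus quencher for 45-90 min at room temperature. Compounds were pinned during FDSS kinetic reading; agonist 54-4 at EC80 (4 uM final) then added.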
# RGS4 inh – human RGS4 inhibition; P49798; Transcreener GDP fluorescence polarization, RGS4-accelerated GTP hydrolysis; Potency, µM (titrated, usually from 114 µM), actives largely listed as inhibitors; actives 0.039% (n = 390,000); AID 504845; also: nearly all actives have a fitted effect of over 75% in size
# Target sequence (P49798 whole entry, looked up): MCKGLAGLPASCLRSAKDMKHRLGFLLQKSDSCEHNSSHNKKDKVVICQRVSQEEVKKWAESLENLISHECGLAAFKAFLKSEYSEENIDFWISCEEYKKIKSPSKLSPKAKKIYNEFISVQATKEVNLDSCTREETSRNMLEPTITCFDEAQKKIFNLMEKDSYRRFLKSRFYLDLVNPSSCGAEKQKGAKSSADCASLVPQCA
#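 MLSMR compounds (23 nl, pin-transferred) preincubated 10 min at room temperature with a 500nM (2x) first reagent, then RGS4 at 900nM (2x) plus Transcreener GDP mix added; fluorescence polarization (620/688 nm) read before and after 90 min at 30 °C.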
# A number is an active result; n = inactive; u = inconclusive; x = not tested or not shown; ! = not active in a repeat. Hits are enriched below; roughly 0.5% of the tested compounds scored in any of these assays. Unless noted, calls follow the shape of the dose curve; as a rule, active = well fitted curve in the direction sought with a large enough effect; inconclusive = small, poorly fitted or top-dose-only effect, or another doubt; inactive = no such curve, though single readings can be large; an effect the other way counts as inactive or inconclusive.
SMILES,TRPML1 agonist,TRPV1 agonist,A-T KAP1 phos,TRPV1 potentiator,TRPML1 blocker,RGS4 inh
CCCC(=O)N1CCN(c2nc(CC(C)C)c3c(c2C#N)CCC3)CC1,n,83,n,n,n,n
CCCCOc1ccc(CNC(=O)c2cccc(NC(=O)N3CCSc4ncccc43)c2)cc1,n,x,x,x,n,n
CC(C)c1ccc(NC2CCCN(C(=O)c3cccc4nccnc34)C2)cc1 (stereo unspecified),n,85,n,n,n,n
Cc1cccc(C)c1N1CCN(C(=O)N2CCOCC2)CC1,n,80,n,n,n,u
CCN(CCO)Cc1csc2cccc(Br)c12,n,n,n,n,n,n
O=c1c2ccccc2oc2cc(-c3ccc(CN4CCOCC4)cc3)ccc12,n,n,u,n,n,n
Cc1cc(C)n2nc(C(=O)N3CCCC(Nc4ccc(C(C)C)cc4)C3)cc2n1 (stereo unspecified),n,86,n,n,n,n
O=C(COC(=O)CNC(=O)c1ccc([N+](=O)[O-])o1)Nc1ncc(C(F)(F)F)cc1Cl,n,n,22µM,n,n,n
COc1ccccc1OC[C@H](O)CO,n,n,n,n,n,n
COc1ccc(NC(=O)c2ccc(Br)c(S(=O)(=O)N3CCOCC3)c2)cc1,n,98,n,n,n,u
NC(=O)NC1(C(=O)O)CCCC1,n,x,x,x,n,n
Cc1ccc([C@@H]2CC(=O)[C@@H]3CN(S(=O)(=O)c4ccc(C)cc4)[C@H](c4cccc5ccccc45)C[C@@H]3N2S(=O)(=O)c2ccc(Cl)cc2)cc1,n,x,x,x,n,x
CC(C)NC(=S)NC(c1ccccc1)(c1ccccc1)c1ccccc1,70,u,n,n,n,u
COc1cc(OC)c(-c2noc(C(=O)OC(C)(C)C)c2C(=O)OC(C)(C)C)c(OC)c1,n,u,n,n,n,n
Cc1cc(=O)[nH]c(SCCCOc2ccc(F)cc2)n1,n,n,x,n,n,n
Cc1ccc2oc(C(=O)N3CCC(c4nc5ccccc5s4)CC3)c(C)c2c1,54,x,x,x,n,n
O=C(Nc1ccc(Cl)c(Cl)c1)C1=Cc2ccccc2OC1,n,88,x,n,n,n
CN1CCN(c2ccc([N+](=O)[O-])cc2NC(=O)c2ccccc2Cl)CC1,n,n,n,n,n,n
COc1cccc(C(=O)Nc2ccc3ccccc3c2)c1,n,n,n,n,n,n
Cc1ccc(S(=O)(=O)N2CCOCC2)cc1C(=O)N(C)CCOc1ccc(Cl)cc1,n,n,22µM,n,n,n
Cc1cccc(NC(=O)Nc2nnc(N3CCCCC3C)s2)c1C (stereo unspecified),n,n,n,n,n,n
Cc1ccc(OCC(=O)N/N=C\c2cccs2)c([N+](=O)[O-])c1,n,n,n,u,n,n
CC(=O)Oc1ccc2c(c1)Oc1cc(OC(C)=O)ccc1C21OC(=O)c2ccccc21,113,140,n,n,n,n
COc1ccccc1C1CCN(Cc2ccc(Cl)c(Cl)c2)CC1,n,n,25µM,u,n,n
Nn1c(SCc2ccc(F)cc2)nnc1-c1ccccn1,n,u,15.8µM,n,n,n
SMILES,TRPML1 agonist,TRPV1 agonist,A-T KAP1 phos,TRPV1 potentiator,TRPML1 blocker,RGS4 inh
Clc1ccc(Nc2c(-c3ccccc3Cl)nc3ccc(Cl)cn23)cc1,n,x,x,x,n,n
CNC(=O)c1ccc(Nc2nnc(C)c3ccccc23)cc1,n,n,n,n,n,n
C[C@H]1CN([C@@H](C)CO)C(=O)CCCn2nncc2CO[C@H]1CN(C)S(=O)(=O)c1cccc(F)c1,n,x,x,x,-65,x
O=C1N/C(=N\S(=O)(=O)Cc2ccccc2)S/C1=C/c1cc([N+](=O)[O-])ccc1O,74,u,n,n,n,n
COc1ccc(CCNC(=S)NCc2ccc(Cl)c(Cl)c2)cc1OC,n,81,n,n,n,n
COc1cccc2cc(C(=O)NCc3ccc(F)cc3)c(=N)oc12,n,n,n,n,n,n
COC(=O)C1=C(C)NC(=O)NC1c1ccccc1 (stereo unspecified),n,n,n,n,n,n
COC(=O)N=Nc1c(O)n(Cc2ccccc2)c2ccccc12,n,n,25µM,n,n,n
O=C(CC1C(=O)N(c2ccccc2)C(=O)N1Cc1ccc(F)cc1)Nc1cccc(F)c1 (stereo unspecified),n,x,x,x,n,n
O=C(Nc1ccncc1)C1CCN(S(=O)(=O)c2ccccc2C(F)(F)F)CC1,n,83,n,n,n,n
O=C1CC(c2ccccc2)CC(O)=C1C=NCc1ccccc1 (stereo unspecified),n,n,n,n,n,n
CCn1c(=O)cc(OCC(=O)NCCC(C)C)c2ccccc21,n,n,n,n,n,n
CCCn1c(C(C)Nc2nc(-c3cc(Cl)c(N)c(Cl)c3)cs2)nc2cc(Cl)c(N3CCCCC3)cc21 (stereo unspecified),n,86,n,n,n,u
COc1ccccc1C1CCN(Cc2ccc(Cl)cc2Cl)CC1,n,n,n,n,n,n
Cc1ccc(S(=O)(=O)N2C[C@H]3C(=O)C[C@@H](c4ccccc4)N(S(=O)(=O)c4ccc(C)cc4)[C@H]3C[C@H]2c2cccc(C)c2)cc1,93,x,x,x,u,x
O=C(COC(=O)CNC(=O)c1ccc([N+](=O)[O-])o1)Nc1ncc(Cl)cc1Cl,n,n,35µM,n,n,n
CC(=O)Nc1cccc(-c2csc(C(NC(C)=O)c3ccc(F)c(F)c3)n2)c1 (stereo unspecified),n,x,x,x,x,x
COc1cccc(/C=C/C(=O)Nc2ccc3[nH]c(=O)[nH]c3c2)c1,n,93,n,n,n,n
Cc1cc(C)n2c(SCc3ccc(Br)cc3)nnc2n1,n,n,3.5µM,n,n,n
COc1cc(CNc2ccc3[nH]c(=O)[nH]c3c2)ccc1OCc1ccccc1F,n,u,n,n,n,n
c1ccc(-c2csc(N3CCN(c4ccccn4)CC3)n2)cc1,n,101,n,n,n,n
Cc1ccc(C2C(C#N)=C(N)SC(N)=C2C#N)c(C)c1,64,n,n,n,n,n
Cc1ccc(S(=O)(=O)N2C[C@H]3C(=O)C[C@@H](c4ccccc4)N(S(=O)(=O)c4ccc(C)cc4)[C@H]3C[C@H]2c2cccc3ccccc23)cc1,56,x,x,x,n,x
Cc1[nH]c2ccccc2c1C(=O)C(=O)NC1CC1,n,82,n,n,n,n
Cc1ccc(C(=O)NCC(=O)OCC(=O)Nc2ncc(C(F)(F)F)cc2Cl)cc1,n,n,n,n,n,n
SMILES,TRPML1 agonist,TRPV1 agonist,A-T KAP1 phos,TRPV1 potentiator,TRPML1 blocker,RGS4 inh
Cc1cccc(S(=O)(=O)Nc2cc(Cl)ccc2N2CCOCC2)c1,72,x,n,x,n,n
O=C(CSc1nc2ccccc2c(=O)n1CC1CCCO1)NCC1CCCO1 (stereo unspecified),n,n,n,n,n,n
CCC1(CC)SCCNC1=O,n,x,x,x,n,n
CCOc1cc(C2c3c(oc4ccccc4c3=O)C(=O)N2Cc2ccc(OC)cc2)ccc1O (stereo unspecified),n,x,x,x,n,n
Cc1ccc(C(C)C)c(OCCCN(C)Cc2ccccc2)c1,n,n,35.5µM,n,n,n
CCc1ccc(Nc2nnc(SC3CCOC3=O)s2)cc1 (stereo unspecified),n,82,n,n,n,n
CCN(CC)S(=O)(=O)c1ccc(C)c(NC(=O)COC(=O)[C@@H]2CCCN2C(=O)c2cccs2)c1,n,n,n,n,n,n
